Experimental data from PubChem BioAssay (NCI).
This is part of a sample that, as a whole, favours compounds with a hit. Of some 83,000 tested, about 20% had one in any assay.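 Method: cells in 96-well plates; compound added at one concentration; 48 h incubation; percent growth measured; values under 10 scored active.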 Unmarked numbers belong to inactive results. Activity calls are given as the source filed them.

The compounds below were run on MDA-MB-468 breast (assay: NCI-60 one-dose screen, 48 h (100 = growth as untreated, 0 = no growth, -100 = all killed)). Details: 10 µM unless noted.

Row | SMILES | growth
1 | CCOC(=O)N1CCN(c2nc(Nc3cc(C)[nH]n3)c3ccccc3n2)CC1 | 30.6%
2 | CCOC(=O)c1cccc(NC2=C(Cl)C(=O)c3nc(C)ccc3C2=O)c1 | -33.4% (active)
3 | CN(C)CCOc1nc2c3cccnc3cc(-c3cccc(Cl)c3)c2c2ncccc12 | 2.18% (active)
4 | Clc1ccc(C2CC(c3cccc(Nc4ccncc4)c3)=NN2c2ccccc2)cc1 (stereo unspecified) | 61.6%
5 | CN1CCN(c2ccc(NC(=O)Nc3ccc4c(ccn4-c4cccc(C(N)=O)n4)c3)cc2C(F)(F)F)CC1 | 42.8%
6 | Clc1ccc(N/N=c2/oc3ccccc3cc2-c2cc3ccccc3[nH]2)cc1 | 59.8%
